Assay outcomes from PubChem BioAssay.
MIN6 prolif – MIN6 beta-cell proliferation induction | 330,000 tested, 0.29% active | proliferation, % at 10 µM | AID 2380 | MIN6 cells proliferation, ATPlite luminescence, 48 h; cells starved in 0.2% serum; 100% = growth in 10% serum;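 active means compounds whose signal lies at least 3.5 SD above the mean of all wells on their plate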
SMARCA2 activ – activators of SMARCA2 function; MG213 cells, MMTV-luciferase reporter, dexamethasone, overnight; activation, % at 9.1 µM; 370,000 tested, 1% active; in the data active means activation above about 7.8%
ALR inh – inhibitors of human sulfhydryl oxidase ALR; inhibition, % (concentration not given with the values); P55789; AID 485317; 290,000 tested, 3.8% active; purified ALR, DTT oxidation, H2O2 HRP-luminol luminescence;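 active means mean replicate inhibition above about 79%, with every replicate also reaching it, limit read from the data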
Target sequence (P55789 whole entry, looked up): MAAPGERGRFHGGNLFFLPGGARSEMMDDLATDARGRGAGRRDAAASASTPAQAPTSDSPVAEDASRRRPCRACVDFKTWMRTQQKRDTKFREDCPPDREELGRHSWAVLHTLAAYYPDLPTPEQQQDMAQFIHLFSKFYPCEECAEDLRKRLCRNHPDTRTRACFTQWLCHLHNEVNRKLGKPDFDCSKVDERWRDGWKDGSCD
M18AAP inhibitor – blocks P. falciparum M18 aspartyl aminopeptidase; recombinant PfM18AAP, H-Glu-NHMec fluorogenic cleavage; inhibition, % at 7.35 µM; 290,000 tested, 1.2% active;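 active means inhibition above the campaign mean inhibition over all tested compounds plus 3 SD, cut at about 28% in these data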
Granule exo inh – lytic granule exocytosis inhibition. TALL-104 LAMP-1 surface exposure, flow cytometry; cells stimulated with thapsigargin and PMA. inhibition, % at 10 µM. 360,000 tested, 0.66% active;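 active means inhibition above about 55%, limit read from the data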
JMJD2C inh – blocks human GASC-1 demethylase activity. inhibition, % at 2.35 µM. GST-JMJD2C(1-420) H3K9me3 demethylation, DELFIA europium. 330,000 tested, 0.069% active. Q9H3R0;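 active means more than half of a compound's replicate wells show inhibition beyond 50%, single wells judged on their own value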;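 further: signal counts dimethyl H3K9 product captured on neutravidin plate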
Target sequence (Q9H3R0 1-420 limits assumed): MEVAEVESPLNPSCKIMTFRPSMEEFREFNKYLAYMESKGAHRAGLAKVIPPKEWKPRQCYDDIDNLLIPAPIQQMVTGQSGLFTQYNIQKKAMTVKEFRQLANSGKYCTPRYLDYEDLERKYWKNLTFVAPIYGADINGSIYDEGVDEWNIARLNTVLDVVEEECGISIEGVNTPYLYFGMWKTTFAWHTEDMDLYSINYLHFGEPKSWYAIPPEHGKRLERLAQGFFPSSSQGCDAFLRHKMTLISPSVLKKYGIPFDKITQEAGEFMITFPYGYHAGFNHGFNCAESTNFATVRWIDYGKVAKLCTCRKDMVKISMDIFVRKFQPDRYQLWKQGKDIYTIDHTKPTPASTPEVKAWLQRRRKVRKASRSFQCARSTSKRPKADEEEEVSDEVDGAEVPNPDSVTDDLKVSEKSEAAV
A number is an active result; i = inactive; nt = no result shown. Shown are actives, neighbours in structure and some others; about 5.4% of the full set was active somewhere.

SMILES	MIN6 prolif	SMARCA2 activ	ALR inh	M18AAP inhibitor	Granule exo inh	JMJD2C inh
CCCCCN1CCCCC(NC(=O)c2c(F)cccc2F)C1=O (configuration not stated)	nt	i	nt	nt	nt	nt
COc1ccc(N2C(=O)/C(=C/c3cccs3)NC2=S)cc1	i	i	i	i	i	i
CC(C)c1ccc(NC2CCCN(C(=O)c3cscn3)C2)cc1 (configuration not stated)	i	i	99	i	i	i
O=C(Nn1c(O)c(C=C2N=c3ccccc3=N2)sc1=S)c1ccc(Cl)cc1	i	i	i	i	i	i
COc1ccc(/C=N/N2CCOCC2)cc1O	i	i	98	i	i	i
O=C(Nc1ccccc1F)c1ccc2sc([C@@H]3O[C@H](CO)[C@H](O)[C@H](O)[C@H]3O)nc2c1	nt	i	nt	nt	i	nt
O=C(CSc1nc2ccccc2nc1N1CCOCC1)N1CCN(S(=O)(=O)c2cccc([N+](=O)[O-])c2)CC1	nt	i	nt	nt	nt	nt
CN1CCC(=C2c3ccccc3C(O)c3ccccc32)CC1 (configuration not stated)	i	i	nt	i	i	i
Cc1cccc(CSC2=NCCN2C(=O)c2ccc(Br)o2)c1	i	i	95	i	i	i
c1cc(CNc2ccc3c(c2)OCO3)ccn1	i	i	87	i	i	i
CC(C)C[C@@H]1COc2cccc(N3CCSCC3)c2S(=O)(=O)N1C	nt	i	nt	nt	nt	nt
CC(=O)Nc1ccc(C(=O)n2cnc3cc(C)c(C)cc32)cc1	i	i	99	i	i	i
Cn1c(=O)c2c(-c3ccccc3)n(-n3cnnc3)cc2n(C)c1=O	i	i	95.6	i	i	i
Oc1c(Cl)cc(Cl)cc1C=Nc1ccccc1N1CCCC1	i	nt	98	i	nt	i
Cc1cccc(Nc2nnc(SCC(=O)c3c(N)n(C4CC4)c(=O)[nH]c3=O)s2)c1	i	i	i	nt	i	i
Cc1ccc(NC(=O)c2ccccc2F)c(NC(=O)c2ccccc2F)c1	i	i	i	nt	i	i
Cc1cccc(NNC(=O)C(=O)NNc2cccc(C)c2)c1	i	i	98	i	i	i
Cn1c(=O)n(C)c2cc(S(=O)(=O)Nc3ccccc3O)ccc21	i	i	i	i	i	i
CCOC(=O)[C@]12CCCC=C1N(CCCOC)C(=O)[C@@H]2CC(=O)NCc1ccc(C)o1	nt	i	nt	nt	nt	nt
O=C(Nc1ccccc1)Nc1nc2ncccn2c1-c1ccc(F)c(F)c1	nt	i	nt	nt	nt	nt
CN(C)c1ccc(/C=C(/NC(=O)c2ccccc2)C(=O)NCCCn2ccnc2)cc1	i	nt	98.9	i	i	i
C/C=C/C(=O)OCC(=O)Nc1ccc(SC(F)F)cc1	i	i	99	i	i	i
CC(=O)N1CCCN(S(=O)(=O)c2ccc3c(c2)oc(=O)n3C)CC1	nt	i	nt	nt	nt	nt
CC1CC(C)CN(C(=O)c2cc3c(=O)n4ccccc4nc3s2)C1 (configuration not stated)	i	i	i	i	i	i
CCOC(=O)CCC(=O)c1c(C)oc2ccc(OC)cc12	i	i	i	i	i	i
SMILES	MIN6 prolif	SMARCA2 activ	ALR inh	M18AAP inhibitor	Granule exo inh	JMJD2C inh
O=C(CSc1ccccc1)Nc1ccc(N2CCOCC2)cc1	i	i	i	i	i	i
COc1ccc(/C=N/Nc2cc(N3CCCC3)nc(N3CCCC3)n2)cc1	i	i	i	i	72	i
Cc1ccc(-c2cccc3[nH]cc(C)c23)s1	nt	i	nt	nt	nt	nt
CC(=O)c1ccc([C@H](O)[C@H](C)C(=O)N(C)c2ccccc2)cc1	nt	i	nt	nt	nt	nt
O=C(NNC(=S)NC(=O)c1sc2ccccc2c1Cl)c1ccc(Cl)cc1	i	i	98	i	i	i
CN(C)c1ccc(CN(Cc2ccco2)C(=O)c2ccco2)cc1	i	i	99	i	i	i
COc1ccc(/C(C)=N/Nc2nccnc2Cl)cc1	i	7.9	nt	nt	i	i
CCN(CCCNC(=O)CCn1c(=O)[nH]c2ccccc2c1=O)c1ccccc1	i	i	98	i	i	i
Cc1ccc(C(=O)c2coc3ccc(O)c(Cl)c23)cc1	i	i	98	i	i	i
COc1cc(/C=N/Nc2cc(C)nc(NS(=O)(=O)c3ccc(C)cc3)n2)ccc1O	nt	i	nt	30	i	i
O=C(O)COc1ccc(C(=O)Cc2ccc3c(c2)OCCCO3)c(O)c1	i	i	i	i	i	i
COc1cccc(OC)c1C(=O)Nc1nc2cc3c(cc2s1)OCO3	i	i	i	i	i	i
CCN1Cc2nnn(Cc3ccccc3)c2-c2ccccc2S1(=O)=O	nt	i	nt	nt	nt	nt
Cc1cc(C(=O)NC2CCCc3c2cnn3-c2ccc(C)c(C)c2)no1 (configuration not stated)	i	i	88.8	i	i	i
O=C1c2cccc([N+](=O)[O-])c2C(=O)N1c1ccccc1	i	i	i	i	i	i
CN(Cc1cc(=O)n2ccsc2n1)c1ccccc1	i	i	98	i	i	i
Cc1sc(Cc2nc(O)cs2)nc1-c1ccccc1	i	i	97	i	i	i
NC1=[N+](Cc2ccccc2)C(Cc2ccccc2)C2C(=C3CCCCC3n3c(=O)n(-c4ccccc4)c(=O)n32)N1 (configuration not stated)	nt	i	nt	nt	nt	nt
CN(C)c1ccc(NS(=O)(=O)c2ccc(Cl)cc2)cc1	i	i	nt	i	i	i
C/C(=C1/SC(=S)N(CCC(=O)O)C1=O)c1ccc(O)cc1	i	i	98	i	i	i
CC(NC(=O)C(=O)N1CCOCC1)C(c1cccs1)N1CCN(c2ccccc2)CC1 (configuration not stated)	i	i	98.2	i	i	i
Oc1cccc(/C=N/Nc2cc(N3CCCC3)nc(N3CCCC3)n2)c1	i	i	i	i	i	i
Cc1cc(C)n2nc(SCC(=O)N3CCN(c4ccccc4)CC3)nc2n1	i	i	98	nt	i	i
O=C1NC(c2ccccc2)c2c(-c3ccccc3)n[nH]c21 (configuration not stated)	nt	i	nt	nt	nt	nt
CCOC(=O)c1c(OCC)[nH]c2c1cc(O)c1ccccc12	i	i	99.3	i	i	i
SMILES	MIN6 prolif	SMARCA2 activ	ALR inh	M18AAP inhibitor	Granule exo inh	JMJD2C inh
CCOc1ncccc1C(=O)N1CCN(c2ccc(C(F)(F)F)cn2)CC1	i	i	i	i	i	i
CN(C)C1(CN=Cc2cc(Cl)cc([N+](=O)[O-])c2O)CCCCC1	i	i	i	30	i	i
COCCn1c(SCc2ccccc2)nc2c1c(=O)[nH]c(=O)n2C	i	i	i	i	i	i
COc1cc(CNc2ncc(-c3ccc(Cl)cc3)n2C)cc(OC)c1OC	i	i	94.6	i	i	i
C[C@H](O)[C@@H]1CN2CCc3c([nH]c4c(-c5ccc6c(c5)OCO6)cccc34)[C@@H]2C[C@@H]1N(C)C(=O)c1ccco1	nt	i	nt	nt	nt	nt
COc1ccccc1Nc1c2c(nc3ccccc13)CCC2	i	i	99	i	i	i
